Composite z-score and z-score data for 17 molecules are collected here from PubChem BioAssay.

Calls of active or inactive are those of the source. Unless noted, no rule for the calls is given here.

The subject of assay [1] is XIP peptide (Xip251-270) binding. The experiment in a line: small-molecule binders of XIP peptide, primary screen, biochemical, small-molecule microarray, fluorescence 635/667 nm, 0.1 µg/mL protein (AID 1182). To be noted: fluorescent protein binding, 635 nm, higher = more signal, called active from +8 up or from −8 down.
For a further assay, the system named is XIP peptide (Xip251-270). The experiment in a line: small-molecule binders of XIP peptide, primary screen, biochemical, small-molecule microarray, fluorescence 635/667 nm, 0.5 µg/mL protein (AID 1183). The note with it: small-molecule microarray binding, fluorescence 635 nm; higher = more signal.
Assay [2] is described as follows: Plasmodium falciparum growth inhibition, primary screen, strain 3D7, DAPI fluorescence, 100 nL (AID 1184).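 Also: parasites grown inside human red blood cells in medium with human serum.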 The note with it: P. falciparum 3D7 growth, 3 d, higher = more signal.
In assay [3] the target is Homeobox protein Hox-A13 (Mus musculus) (UniProt Q62424). The experiment in a line: inhibitors of HoxA13-DNA binding, primary screen, biochemical, fluorescence polarization, labeled oligonucleotide (AID 1185). To be noted: 15 min, higher = more signal, called active from +8 up or from −8 down. Background: Fluorescence polarisation rises when a labelled molecule tumbles more slowly, as on binding a larger partner.
Homeobox protein Hox-A13 (Mus musculus), sequence (Q62424 whole entry, looked up): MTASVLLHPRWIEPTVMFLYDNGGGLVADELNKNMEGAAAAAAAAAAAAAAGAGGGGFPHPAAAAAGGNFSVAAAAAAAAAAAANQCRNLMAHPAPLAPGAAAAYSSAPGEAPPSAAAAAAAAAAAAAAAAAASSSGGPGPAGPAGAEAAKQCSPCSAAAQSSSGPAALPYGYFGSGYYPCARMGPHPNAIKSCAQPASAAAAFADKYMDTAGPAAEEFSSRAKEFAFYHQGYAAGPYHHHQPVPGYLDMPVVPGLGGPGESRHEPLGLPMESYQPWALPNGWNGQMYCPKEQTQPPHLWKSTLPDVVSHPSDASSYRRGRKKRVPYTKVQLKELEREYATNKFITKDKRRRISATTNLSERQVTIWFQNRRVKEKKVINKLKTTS

Assay [4] in a line: inhibitors of hydroxyurea-induced Chk1 phosphorylation, primary screen, imaging, HeLa, phospho-Chk1 antibody, percent positive cells (AID 1186). To be noted: hydroxyurea-induced phospho-Chk1 immunofluorescence imaging, higher = more signal.
Assay [5] can be described thus: inhibitors of hydroxyurea-induced Chk1 phosphorylation, primary screen, imaging, HeLa, phospho-Chk1 nuclear intensity (AID 1187). To be noted: hydroxyurea-induced phospho-Chk1 immunofluorescence imaging, higher = more signal.

Consider `[N-]=[N+]=NCc1ccccc1C[C@@]1(C(=O)NCCN2CCOCC2)N=C(c2ccc(OCCCO)cc2)O[C@@H]1c1ccccc1CN=[N+]=[N-]`, for which the composite z-score is 0.607 (inactive) in assay [1] and 0.743 with XIP peptide (Xip251-270). The z-score in assay [2] was -2.22; in assay [3], -11.2 (active); in assay [4] it was 0.243 (inactive); in assay [5], 0.693 (inactive).

For the molecule `Cc1ccccc1C(O)C1C=CC2C(=O)N(Cc3ccccc3)C(=O)C2N1n1cnnc1` (configuration not stated), the composite z-score is 0.598 (inactive) in assay [1] and 0.58 in the assay with XIP peptide (Xip251-270). Moreover, the z-score in assay [2] is -0.318; in assay [3], -3.23 (inactive); in assay [4], 0.135 (inactive); in assay [5], -0.544 (inactive).

`C=C(C(=O)CC[C@H](OC(=O)c1cccnc1)c1ccc(OCCO)cc1)C(C)C`: the composite z-score was 0.538 (inactive) in assay [1] and 0.551 in the assay on XIP peptide (Xip251-270). The z-score in assay [2] is -2.02; in assay [3] it was -4.81 (inactive); in assay [4], 0.387 (inactive); in assay [5] it was 0.05 (inactive).

Take `CC1(C)[C@@H]2CC(C(O)C3C=CC4C(=O)N(c5ccccc5)C(=O)C4N3Nc3ccccc3F)=C[C@@H]1C2` (some centres not stated): the composite z-score in assay [1] is 0.572 (inactive); with XIP peptide (Xip251-270), 0.458. Moreover, the z-score was -0.59 in assay [2], -2.4 (inactive) in assay [3], 0.498 (inactive) in assay [4] and 0.749 (inactive) in assay [5].

In the case of `NC(=O)NCC#Cc1ccc2c(c1)[C@]1(C(=O)N2)[C@H](c2ccc(OCCO)cc2)N2[C@H](c3ccccc3)[C@H](c3ccccc3)OC(=O)[C@H]2[C@@H]1C(=O)N1CCN(c2ncccn2)CC1`, the composite z-score in assay [1] was 0.0244 (inactive); with XIP peptide (Xip251-270) it was 0.353. Further, the z-score in assay [2] was 0.149; in assay [3], 0.314 (inactive); in assay [4], 0.432 (inactive); in assay [5] it was 1.09 (inactive).

As to `CC1CC/C=C\[C@H]2OC34C=CCN(Cc5ccccc5)C(=O)[C@H]3N(CCO)C(=O)[C@@H]4C2C(=O)O1` (some centres not stated), the composite z-score is 0.449 (inactive) in assay [1] and 0.108 with XIP peptide (Xip251-270). In addition, the z-score was -1.56 in assay [2], -4.51 (inactive) in assay [3], -0.455 (inactive) in assay [4] and -0.466 (inactive) in assay [5].

For the molecule `CCOC(=O)C1=CC[C@@H](c2ccc(N(CC)CC)cc2)N(S(=O)(=O)c2ccc(C)cc2)[C@H]1c1ccc([N+](=O)[O-])cc1`, the figures for the composite z-score (in assay [1]; with XIP peptide (Xip251-270)) were 0.326 (inactive) and 0.357, respectively. Further, the z-score is -2.1 in assay [2], -1.99 (inactive) in assay [3], 0.0638 (inactive) in assay [4] and -0.244 (inactive) in assay [5].

With `C=C(COC)C(=O)CC[C@H](OC(=O)c1ccccc1-c1ccccc1C(=O)O)c1ccc(OCCO)cc1`, the results for the composite z-score (in assay [1]; in the assay with XIP peptide (Xip251-270)) were 0.0817 (inactive) and 0.264, respectively. Besides, the z-score in assay [2] is -1.84; in assay [3] it was -5.78 (inactive); in assay [4] it was -0.33 (inactive); in assay [5] it was -0.537 (inactive).

For `Cc1ccc(C(C)CC(O)C2C=CC3C(=O)N(Cc4ccccc4)C(=O)C3N2n2cnnc2)o1` (configuration not stated), the composite z-score in assay [1] is 0.831 (inactive); in the assay on XIP peptide (Xip251-270) it was 0.731. For the same molecule, the z-score in assay [2] is -0.981; in assay [3] it was -2.57 (inactive); in assay [4], 0.0591 (inactive); in assay [5], -0.208 (inactive).

As to `C=C(CCCC)/C(=C/C[C@@H](OC(=O)c1ccncc1)c1ccccc1OCCO)c1cc(C(=O)OC)ccc1OC`, the composite z-score is 0.711 (inactive) in assay [1] and -0.127 in the assay on XIP peptide (Xip251-270). Further, the z-score in assay [2] was -2.98; in assay [3], -3.47 (inactive); in assay [4] it was -0.585 (inactive); in assay [5] it was 0.185 (inactive).

Regarding `COCCCNC(=O)[C@@]1(Cc2ccccc2N=[N+]=[N-])N=C(c2ccc(OCCCO)cc2)O[C@H]1c1ccccc1CN=[N+]=[N-]`, the composite z-score in assay [1] is 0.401 (inactive); with XIP peptide (Xip251-270), 0.763. For the same molecule, the z-score in assay [2] is -2.23; in assay [3] it was 0.427 (inactive); in assay [4], -0.314 (inactive); in assay [5] it was 0.446 (inactive).

`CCCC=C(CCC)[C@@H](NS(=O)(=O)c1cccc2cccnc12)c1ccc(C(=O)OC)cc1`: the composite z-score in assay [1] was -0.357 (inactive); in the assay on XIP peptide (Xip251-270) it was 0.315. Besides, the z-score in assay [2] is -0.271; in assay [3], -2.22 (inactive); in assay [4], -0.767 (inactive); in assay [5] it was -0.492 (inactive).

Regarding `CC1=C2[C@@H](CCc3ccccc3)OB(O)C[C@@H]2[C@@H]2C(=O)C=CC(=O)[C@@H]2C1`, the composite z-score is -0.387 (inactive) in assay [1] and 0.403 with XIP peptide (Xip251-270). For the same molecule, the z-score in assay [2] is -1.15; in assay [3] it was -6.24 (inactive); in assay [4] it was 1.15 (inactive); in assay [5], 1.1 (inactive).

As for `COC(=O)[C@@]1(Cc2ccc(F)cc2)[C@H]2c3cc(C(=O)N4CCCC4)n(Cc4ccccc4)c3C[C@H]2CN1C(=O)c1ccccc1`, the composite z-score in assay [1] is 0.0584 (inactive); with XIP peptide (Xip251-270) it was 0.703. The z-score is -0.443 in assay [2], -3.98 (inactive) in assay [3], -0.0167 (inactive) in assay [4] and 0.0304 (inactive) in assay [5].

In the case of `CC(C)=CCCC(C)=CC(O)C1C=CC2C(=O)N(c3ccccc3)C(=O)C2N1Nc1ccc([N+](=O)[O-])cc1` (configuration not stated), the composite z-score was 0.174 (inactive) in assay [1] and 0.817 in the assay on XIP peptide (Xip251-270). The z-score in assay [2] was -0.0908; in assay [3], -4.57 (inactive); in assay [4], 0.458 (inactive); in assay [5], -0.178 (inactive).

For `O=C1c2ccccc2C(=O)C2CC([C@H]3Oc4ccccc4S(=O)(=O)N4CCC[C@@H]34)=CCC12` (some centres not stated), the composite z-score in assay [1] was -0.26 (inactive); with XIP peptide (Xip251-270), -0.267. The z-score was -1.24 in assay [2], -1.77 (inactive) in assay [3], -0.278 (inactive) in assay [4] and -0.063 (inactive) in assay [5].

On to `COCC1=C([C@H](O)CCc2ccccc2)[C@H](CO)[C@@H]2C(=O)N(C)C(=O)[C@@H]2C1`, for which the values for the composite z-score (in assay [1]; in the assay on XIP peptide (Xip251-270)) were -0.328 (inactive) and 0.104, respectively. Besides, the z-score is -0.119 in assay [2], -6.06 (inactive) in assay [3], -0.32 (inactive) in assay [4] and -0.523 (inactive) in assay [5].
